# Experimental data published in PubChem BioAssay AID485298 (National Center for Advancing Translational Sciences (NCATS), 2010).
# Screen size: about 320,000 compounds; about 740 (0.23%) were called active. About 2% were inconclusive and are not listed. Calls come from the whole dose curve; as a rule, active = well fitted activation curve with a large enough effect; inconclusive = small, poorly fitted or top-dose-only effect; inactive = no such curve, though single readings can be large or run the other way. The entries come from a sample that favours actives as a whole. A call without a number means that no potency is given here.
# Assay: qHTS Assay for Small Molecule Inhibitors of Mitochondrial Division or Activators of Mitochondrial Fusion; note: nearly all actives have a fitted effect of over 45% in size
# Settings: S. cerevisiae fusion-defective mutant growth rescue, CellTiterGlo 48 h; series mostly up to 46.1 µM
# Description: NIH Chemical Genomics Center [NCGC] NIH Molecular Libraries Probe Production centers Network [MLPCN] MLPCN Grant: MH081279-01 Assay Submitter (PI): Jodi M. Nunnari NCGC Assay Overview: The budding yeast S. cerevisiae is a powerful system to study mitochondrial fusion. Unlike other organisms, yeast cells without functional mitochondrial DNA (mtDNA) can be propagated and studied as long as they maintain a mitochondrial compartment and are provided with a fermentable carbon source. When mitochondrial fusion is blocked in yeast, mitochondrial tubules rapidly fragment and division continues unopposed. Under conditions where fusion is compromised in mammalian cells, nearly identical changes in mitochondrial structure have been observed. Thus, these findings indicate that steady state mitochondrial structure in cells is a characteristic and specific indicator of fusion activity. Mounting evidence has pointed to a connection between mitochondrial dynamics and apoptosis in mammalian cells. These studies indicate that in mammalian cells mitochondrial dynamics are more integrated into cellular processes than in yeast cells and have evolved not only to distribute the organelle but also to aid in the regulation of cellular homeostasis. Mitochondrial fusion proteins attenuate apoptosis by inhibiting the release of cytochrome c from mitochondria, in part by controlling cristae structures. Thus, small molecules that inhibit mitochondrial […] may promote apoptosis and potentially act as novel chemotherapeutics and stimulation of apoptosis has become an attractive target of anti-cancer therapies. To identify inhibitors of mitochondrial division, we exploit the growth phenotypes of mitochondrial fusion-defective mutants. The temperature sensitive fusion alleles, such as fzo1-1 and mgm1-5, cause mitochondrial membranes to fragment in cells under non-permissive conditions and cells lose mtDNA, and are unable to grow in the presence of non-fermentable carbon source glycerol. Inhibiting mitochondrial division rescues growth. We have developed and optimized a luminescence cell viability assay in 1536 well format for the identification of inhibitors in the yeast mitochondrial fusion-defective assay.
# The yeast glycerol stocks where kindly supplied by the laboratory of Dr. Jodi Nunnari, University of California, Davis. All yeast glycerol stock solutions were stored in single use aliquots at -80C. The CellTiterGlo luminescence reagent, containing luciferase and luciferin, were purchased from Promega, and the reagents were stored according to manufacturer's instructions. The Buffer components for the YPEG yeast growth medium were purchased from Sigma-Aldrich (St. Louis, MO). YPEG growth medium: 1% (w/v) yeast extract, 2% (w/v) Bacto-peptone, 3% Ethanol, 3% glycerol, 0.4mM Tryptophan, 0.36mM Adenine. qHTS Assay Protocol: 1.#Dispense 2.5 ul yeast growth medium per 1536 well plate. 2.#Transfer 23 nl per well of compound to plate. 3.#Dispense 2.5 ul yeast solution at appropriate seeding density per well. 4.#Incubate for 48 hours at 37C. 5.#Dispense 5 ul of CellTiterGlow solution per well. 6.#Incubate at ambient for 10 minutes. 7.#Read using bio-luminescence protocol on Viewlux.
# Potency is the fitted concentration of half-maximal effect.
row,SMILES,Potency
1,Cc1nn(Cc2ccccc2Cl)c(Cl)c1C(=O)OC(C(=O)NC(N)=O)C(C)C (stereo not given),inactive
2,c1ccc2c(c1)[I+]c1ccccc1-2,0.291 µM (active)
3,O=C1NC(=O)C(CCc2ccccn2)(Cc2cccc(Cl)c2Cl)C(=O)N1c1ccc(Br)cc1 (stereo not given),11.2 µM (active)
4,CC(=O)NBr,inactive
5,O=C(COc1ccc2ccccc2c1)N1CCN(Cc2ccncc2)CC1,inactive
6,Clc1ccc2nc3c(c(-c4ccccc4)c2c1)CNCC3,inactive
7,C=CCN1C(=O)C2(C(C(=O)OCC)=C(N)Oc3c2c(=O)oc2ccccc32)c2ccccc21 (stereo not given),inactive
8,N[C@@H](Cc1c[nH]c2ccccc12)c1nnc(SCc2c(F)cccc2Cl)o1,inactive
9,CC1=CC(=Cc2sc3ccccc3[n+]2C)C=C(C)O1,inactive
10,C=CCN1CCC23c4c5ccc(O)c4O[C@H]2C(=O)CC[C@@]3(O)C1C5 (stereo not given in full),inactive
